# Inconclusive results are not listed. Values without a mark were called inactive. Active and inactive are the calls of the source. Calls follow the shape of the dose curve; as a rule, active = well fitted inhibition curve with a large enough effect; inconclusive = small, poorly fitted or top-dose-only effect, or effect the other way; inactive = flat fitted curve, though single readings scatter.
# Target: Ubiquitin carboxyl-terminal hydrolase 2 (Homo sapiens) (UniProt O75604)
# Assay: Confirmation Assay for Inhibitors of Ubiquitin-specific Protease USP2a Using CHOP2 as the Reporter; also: nearly all actives have a fitted effect of over 55% in size;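 as to activity change, negative = inhibition: plate controls were DMSO wells for no effect and full inhibition by NEM control for full effect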
# Settings: USP2 core, Ub-CHOP2 coupled reporter fluorescence; series mostly up to 38.3 µM; activity change, negative = inhibition: at the top concentration
# How it was run: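 Ub-CHOP2 cleavage coupled to reporter activation was read by fluorescence after 60 min at RT, with 25 nM final Ub-CHOP2 and substrate. Enzyme (10 nM final USP2 core) first sat 30 min with compound; data were normalized to NEM and fitted to concentration-response curves.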
# Potency is read from the fitted curve at half-maximal effect.
# Sequence of Ubiquitin carboxyl-terminal hydrolase 2 (Homo sapiens) (O75604 whole entry, looked up): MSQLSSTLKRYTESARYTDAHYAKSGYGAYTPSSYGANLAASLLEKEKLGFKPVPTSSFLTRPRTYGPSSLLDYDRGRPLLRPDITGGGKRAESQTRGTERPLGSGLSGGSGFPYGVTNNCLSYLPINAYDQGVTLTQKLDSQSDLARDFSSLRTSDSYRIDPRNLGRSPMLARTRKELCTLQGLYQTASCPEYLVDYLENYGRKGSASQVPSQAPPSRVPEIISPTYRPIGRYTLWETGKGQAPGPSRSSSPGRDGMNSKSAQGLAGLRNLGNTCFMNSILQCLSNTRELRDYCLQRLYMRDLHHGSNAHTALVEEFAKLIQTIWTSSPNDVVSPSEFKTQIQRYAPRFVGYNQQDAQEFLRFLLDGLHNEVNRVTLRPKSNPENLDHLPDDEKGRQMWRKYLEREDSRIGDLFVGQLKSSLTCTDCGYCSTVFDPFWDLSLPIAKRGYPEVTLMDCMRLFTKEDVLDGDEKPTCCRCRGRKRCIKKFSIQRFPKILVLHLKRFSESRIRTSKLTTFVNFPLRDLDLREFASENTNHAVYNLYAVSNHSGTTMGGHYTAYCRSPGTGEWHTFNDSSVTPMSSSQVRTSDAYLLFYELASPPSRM
SMILES,"activity change, negative = inhibition [%]",Potency
Oc1ccccc1/C=N/Nc1ncc(Br)cn1,-2.24,
O=C(c1ccccc1N(Cc1ccccc1)S(=O)(=O)c1ccccc1)N1CCOCC1,0.161,
CSCC[C@H](NC(=O)C1CCN(S(=O)(=O)c2ccc(C)cc2)CC1)C(=O)NCc1ccco1,-3.41,
COc1ccc(C2CC(=O)N3CN(c4ccccc4F)CSC3=C2C#N)cc1OC (centres undefined),-2.34,
O=C(CSc1nc(N2CCCCC2)nc(N2CCCCC2)n1)N1CCN(c2ccccc2)CC1,0.372,
CCCCC(CC)CN=C(N)NC(N)=NCCCCCCN=C(N)NC(N)=NCC(CC)CCCC (centres undefined),,4.65 µM (active)
Cn1c(=O)c2c(nc(CN3CCN(C(=O)c4ccco4)CC3)n2CCCc2ccccc2)n(C)c1=O,1.35,
C=C(CCC(=O)c1ccccc1)C(=O)c1ccccc1,-11.2,
Cc1ccc(C)n1-c1cc(S(=O)(=O)N2CCOCC2)ccc1N1CCCC1,-0.614,
CCCn1c(C)cc(C)c(C#N)c1=O,7.38,
COc1ccc(OC)c(NC(=O)CSc2nc(O)cc(=O)n2CC(C)C)c1,1.08,
Nn1c(Nc2ccccc2)nc2ccccc2c1=O,5.37,
C#CCOCCOCCOCCNc1nc(N2CCN(C(=O)CCCCCCCCCCNC(=O)[C@@H](CCC(=O)O)n3cc(CCCCCN)nn3)CC2)nc(N2CCN(C(=O)CCCCCCCCCCNC(=O)[C@H](CCCCN)n3cc(C[C@@H](C)CC)nn3)CC2)n1,,5.21 µM (active)
CC(C)c1ccc2c(c1)c(SC(C)(C)C)c(CC(C)(C)C(=O)O)n2Cc1ccc(Cl)cc1,,6.56 µM (active)
COc1ccc(-c2csc(N3CCN(C(=O)c4ccco4)CC3)n2)cc1,-3.7,
CCn1nnnc1SCC(=O)Nc1cccc(C)n1,1.28,
O=C(/C=N/O)NCc1cccnc1,0.699,
Cc1ccc(/C=C2/SC(=S)N(c3ccc(S(=O)(=O)Nc4nccs4)cc3)C2=O)cc1,,6.56 µM (active)
Cc1sc2nc(CN3CCN(c4ccc(O)cc4)CC3)[nH]c(=O)c2c1C,-4.34,
COc1ccc(/C=N/NC(=O)c2nn(-c3ccccc3)c(=O)c3c(N)scc23)cc1,-4.38,

SMILES,"activity change, negative = inhibition [%]",Potency
C[C@@H]1CN([C@@H](C)CO)C(=O)c2cc(NC(=O)CCC(F)(F)F)ccc2O[C@H]1CN(C)S(=O)(=O)c1ccc(Cl)cc1,0.826,
CCOC(=O)Cn1c(=O)oc2cc(S(=O)(=O)Nc3cc(Cl)ccc3OC)ccc21,3.99,
O=C1c2ccccc2C(=O)N1CCC1=CCCCC1,-1.52,
CC1CCCCN1CCNC(=O)c1cnn2ccccc12 (centres undefined),0.354,
O=C1CCCc2nc(N3CCN(c4ccccc4)CC3)ncc21,-1.03,
NC(=O)CC(NC(=O)Cc1ccc(Br)cc1)c1ccc(N2CCC(Cc3ccccc3)CC2)c([N+](=O)[O-])c1 (centres undefined),-0.26,
CCOC(=O)N1CCN(C(=O)CN(c2cccc(C)c2)S(=O)(=O)c2ccccc2)CC1,-1.01,
COc1cc(C)ccc1OCCOc1cc(C)ccc1Cl,6.42,
c1ccc(CN2CCN(CCOCCOc3cccc4ccccc34)CC2)cc1,-13.4,
O=C(c1ccccc1)N1CCN(C2C3CC4CC(C3)CC2C4)CC1 (centres undefined),5.17,
CCOc1ccc2[nH]c(=O)c(CN(Cc3nnnn3Cc3ccco3)C3CCCCC3)cc2c1,-11.1,
COc1ccc2[nH]c(=O)c(CN(C3CCCCC3)C(c3nnnn3Cc3ccco3)C(C)C)cc2c1 (centres undefined),,10.4 µM (active)
CC(C)(C)C1C=C(Sc2ccccc2)C(=O)O1 (centres undefined),-0.936,
O=C(C1CCCN(S(=O)(=O)c2cccc3cccnc23)C1)N1CCN(c2ccccc2F)CC1 (centres undefined),-4.76,
Cc1ccc(/C(O)=C/C(=O)C(=O)NNC(=O)C(O)(c2ccccc2)c2ccccc2)cc1,,14.7 µM (active)
Cc1cc(-c2csc(NCc3ccccc3)n2)c(C)n1C,,18.5 µM (active)
COc1cc2c(C(=O)N3CCN(c4cccc(Cl)c4)CC3)cn(CC(C)C)c(=O)c2cc1OC,-2.06,
Cc1ccccc1OCc1nc2ccccc2c(=O)n1N,2.31,
CCO[C@H]1OC(C(=O)N2CCCCCCC2)=C[C@@H](c2ccc(C(F)(F)F)cc2)[C@@H]1CCCO,2.48,
